Source: ChEMBL document CHEMBL3988442, “University of Dundee, Small-Polar-MMV Screening Library” (2021)
About 13,000 (27%) of roughly 48,000 compounds showed an effect of 50% or more. The list shows a part of the results.

system: Wolbachia pipientis; assay: Anti-Wolbachia Cell-Based Screen; assay type: functional; set-up: scale not given: in the data most compounds retested in dose-response had high values; settings: 5 µM

SMILES	Percent Effect
O=C(c1ncccn1)N1C[C@@H]2CN(CC3CC3)CCO[C@@H]2C1	-1.954%
CCN1C[C@H]2[C@@H](C1)N(c1ncc(F)cn1)CC[C@H]2OC.O=C(O)C(F)(F)F.O=C(O)C(F)(F)F	2.548%
CCN(CCc1ccccc1)Cn1nc(C)c2c(C)onc2c1=O	9.974%
Cc1nc(CC(=O)N2CCN(CCOc3ccccc3)CC2)cs1	-7.543%
COc1ccc2c(c1)C1(CCNCC1)CC2NC1CC1.Cl.Cl (stereo not given)	123.6%
O=C(COc1cccc(F)c1)N1C[C@@H](O)[C@H](N2CCCC2)C1	-2.251%
Fc1cnc(N2CCO[C@H]3CN(CC4CCCCC4)C[C@H]32)nc1.O=C(O)C(F)(F)F	110%
CN(C)C(=O)CN1CCCC2(CCN(c3ccc(C#N)cn3)C2)C1.O=C(O)C(F)(F)F (stereo not given)	-7.726%
C/C(=C\c1ccco1)CN(C)C(C)Cc1ccccn1 (stereo not given)	-10.17%
CC(C)CCN1C[C@@H]2OCCN(c3ncc(F)cn3)[C@@H]2C1.O=C(O)C(F)(F)F	92%
Cc1cc(N2CCN3CCCCC3C2)n2nc(C)c(C)c2n1 (stereo not given)	11.68%
O=C(O)C(F)(F)F.O=C(O)C(F)(F)F.c1cncc(OC[C@]23COC[C@H]2CN(Cc2cccs2)C3)c1	-9.167%
CCC(O)CN1CCN(C(=O)Cc2ccc(OC)cc2OC)CC1 (stereo not given)	102.8%
CCN(CC)CCN1CCO[C@H]2[C@@H](OCc3ccncc3)CC[C@@H]21.O=C(O)C(F)(F)F.O=C(O)C(F)(F)F.O=C(O)C(F)(F)F	3.809%
Cc1ccc(N2CC[C@@H]3CN(Cc4c[nH]cn4)C[C@@H]3C2)nn1	-8.039%
COc1cccc(OCC(=O)N2CCCSCC2CN2CCOCC2)c1 (stereo not given)	8.311%
O=C(O)C(F)(F)F.O=C(O)C(F)(F)F.O=C1[C@H]2CN(Cc3ccoc3)C[C@H]2CN1Cc1cccnc1	-13.37%
Cc1noc(C)c1CN1C[C@@H](OCC(=O)N(C)C)[C@H]2OCCC[C@H]21	-2.894%
FC1(F)CCNCC12CCN(c1ncccn1)C2 (stereo not given)	-1.09%
CN(C)c1ncc2c(n1)C1(CCN(Cc3cccnc3)C1)COC2 (stereo not given)	-5.079%
O=C1OCCC1N1CCN(C(=O)Cc2c[nH]c3ccccc23)CC1 (stereo not given)	5.817%
O=C(O)C(F)(F)F.O=C(O)C(F)(F)F.c1cnc(N2CCO[C@H]3CN(Cc4ccsc4)C[C@H]32)nc1	14.83%
CC(C)(C)n1cc(C(=O)O)c(-c2ccc(F)cc2F)n1	0.2477%
CC(C)(C)n1cc(C2=CCN(CCc3ccccc3)CC2)cn1	-9.314%
CCC(O)CN1CCN(C(=O)Cc2cc(C)ccc2OC)CC1 (stereo not given)	134%

SMILES	Percent Effect
Cc1nc(N2C[C@H]3CNC[C@H]3C2)c2sccc2n1	3.045%
Cc1cc(CN2CC[C@H]3OCC[C@@]3(C(=O)NC(C)C)C2)no1.O=C(O)C(F)(F)F	2.849%
Cc1csc(CN2CCC[C@]3(C[C@@H](Oc4ccccn4)CO3)C2)n1.O=C(O)C(F)(F)F.O=C(O)C(F)(F)F	133.6%
O=C(O)C(F)(F)F.O=C(O)C(F)(F)F.c1cncc(OC[C@@]23CCC[C@@H]2CN(C2CCOCC2)C3)c1	96.07%
O=C(O)C(F)(F)F.O=C(O)C(F)(F)F.c1cncc(OC[C@]23COC[C@H]2CN(C2CCC2)C3)c1	103%
CN(C)C(=O)CN1CCO[C@H]2CN(c3ccccn3)C[C@H]21	-17.61%
O=C(NC1CC(F)(F)C1)[C@]12COC[C@H]1CN(Cc1cccnc1)C2.O=C(O)C(F)(F)F.O=C(O)C(F)(F)F	1.025%
NC1(c2nc(-c3cccs3)cc(=O)[nH]2)CCCCC1	-5.956%
O=C(O)C(F)(F)F.O=C(O)C(F)(F)F.O=C(O)C(F)(F)F.c1cc(CN2CCO[C@H]3[C@H](OCCN4CCCC4)CC[C@@H]32)ccn1	104.9%
COc1ccccc1OCC(=O)N1CCN(Cc2noc(C)n2)CC1	5.502%
Cn1cncc1CN1C[C@@H]2OCCN(c3ncccn3)[C@@H]2C1.O=C(O)C(F)(F)F	-0.0713%
Cc1cc(CN2C[C@@H]3COC[C@]3(CNC(=O)c3ccco3)C2)no1.O=C(O)C(F)(F)F	-9.998%
CCOCCC(=O)N1C[C@H]2CC[C@@H]1CN(Cc1ccncc1)C2	3.16%
CCOCC(O)CN1CCN(C(=O)Cc2ccc(C)nc2)CC1 (stereo not given)	-10.97%
c1ccc(CN2C[C@@H]3OCCN(c4cccnc4)[C@@H]3C2)nc1	-16.65%
O=C(O)C(F)(F)F.O=C(O)C(F)(F)F.O=C1CC2(CCN(CC3CC3)C2)CN1c1cccnc1 (stereo not given)	7.384%
OCCN1CCN(Cc2cc3c(cc2Br)OCCO3)CC1	1.369%
CC(C)CN1C(=O)C2(CCCC2)NC1c1cccnc1 (stereo not given)	-3.888%
Cc1c(C(=O)O)nnn1Cc1cccc(C(F)(F)F)c1	6.81%
FC(F)(F)c1cc(-c2cccs2)nc(N2CCN3CCCC3C2)n1 (stereo not given)	58.5%
Cc1cc(CN2C[C@H]3CC[C@@H]2CN(Cc2[nH]cnc2C)C3)on1	1.495%
O=C(NC[C@]12COC[C@H]1CN(Cc1cccnc1)C2)C1CCC1.O=C(O)C(F)(F)F.O=C(O)C(F)(F)F	96.22%
CN(C)[C@@H]1CN(C(=O)COc2cccc(F)c2)C[C@H]1O	81.08%
O=C(Cc1ccc(-n2cccn2)cc1)N1CCN2CCCCC2C1 (stereo not given)	0.2002%
Cc1ccc(N2C[C@@H]3CN(Cc4csc(C)n4)CCO[C@@H]3C2)nn1.O=C(O)C(F)(F)F.O=C(O)C(F)(F)F	2.819%

SMILES	Percent Effect
O=C(O)C(F)(F)F.O=C(O)C(F)(F)F.c1cc(CO[C@H]2CC[C@H]3[C@H]2OCCN3Cc2nccs2)ccn1	124.9%
CCN1CCc2[nH]cnc2C12CCN(c1ccc(Cl)cn1)CC2	20.82%
CO[C@H]1CCN(c2ncc(F)cn2)[C@@H]2CN(Cc3ccco3)C[C@H]12.O=C(O)C(F)(F)F.O=C(O)C(F)(F)F	23.38%
Cl.O=C(C1CC1)N1CC2(CCNCC2)C1	-2.925%
Cc1c(C2SCC(=O)Nc3c2cnn3C(C)(C)C)cnn1C (stereo not given)	122.6%
CC(C)(C)n1ncc2c1NC(=O)CSC2c1ccsc1 (stereo not given)	129%
Cc1nc(C2CCN(C(C)C)CC2)sc1Br	83.07%
COc1ccc2ncn(Cc3ncc[nH]3)c(=O)c2c1	121%
Cc1ccccc1C1(CN)CCCCC1	0.8163%
CCC(O)Cn1cc(C2=CCN(Cc3ccc(OC)cc3)CC2)cn1 (stereo not given)	-14.61%
CC(C)(C)c1cn(C[C@H]2CC3CCN2C[C@@H]3C(=O)N2CCOCC2)nn1 (stereo not given in full)	-7.534%
Cc1ccc(-c2ccnc3cc(CC(=O)N4CCN(C)CC4)nn23)cc1	99.35%
Cc1ccc(N2CCN(C)c3ncccc3C2)nn1.O=C(O)C(F)(F)F	6.797%
CC1=NOC2(CCN(Cc3c[nH]c4ccccc34)CC2)C1	112.6%
Cn1cc(N2C[C@@H]3CN(Cc4ccccn4)C[C@@H]3C2=O)cn1.O=C(O)C(F)(F)F.O=C(O)C(F)(F)F	-17.49%
Cc1noc(C)c1CNCc1ccccc1N(C)C1CCN(C)CC1	3.422%
Cc1csc(CN2CCC[C@]3(C[C@H](Oc4ccccn4)CO3)C2)n1.O=C(O)C(F)(F)F.O=C(O)C(F)(F)F	-0.2968%
CN(C)[C@@H]1CN(C(=O)Cc2ccsc2)[C@@H]2CCCO[C@H]12.O=C(O)C(F)(F)F	105.5%
Cc1cc(C(F)(F)F)nc(N2CCN3CCCC3C2)n1 (stereo not given)	105%
CN1CCN(S(=O)(=O)c2ccccc2)Cc2cccnc21.O=C(O)C(F)(F)F	87.5%
CC(Cn1cncn1)NCc1csc2c1CCCC2 (stereo not given)	-14.34%
c1ccc(-c2cc(CN3C[C@H]4CC[C@H]3C4)on2)cc1	0.1259%
O=C(O)C(F)(F)F.O=C(O)[C@]12CCCN(C3CCOC3)C[C@H]1CN(c1ncccn1)C2 (stereo not given in full)	103.8%
O=C(O)C(F)(F)F.c1ccc(-c2ncc3c(n2)C2(CCN(CC4CC4)C2)COC3)cc1 (stereo not given)	6.483%
O=C(O)C(F)(F)F.O=C(O)C(F)(F)F.O=C(O)C(F)(F)F.c1ccc(CN2CC[C@H]3[C@H]2CCN3c2ncccn2)nc1	-2.728%
